Results taken from PubChem BioAssay.
Values joined by “and” are separate entries in the source; they are usually repeats but may differ in a detail not shown here. Identical values can stand only once. Active and inactive are the calls of the source. Unless noted, no stated cut-off is given here; in the data, active means inhibition above about 80%; inactive means the rest.

Tests used:
[1] = HDN33 neuroblastoma growth inhibition, cell-based, chromothripsis tumors, cisplatin or BGB combos (AID 1671450); conditions: HDN33 neuroblastoma cells, stronger effect = higher value;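 further: cells exposed to compound for four days; 0% = vehicle DMSO and 100% = cell killing by high DMSO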
[2] = ICB984 medulloblastoma cell growth inhibition, synergistic combos for chromothripsis tumors, cisplatin or BGB combos (AID 1671451; call rule not given here;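 further: cells exposed for 96 hours before readout; 0% = vehicle DMSO and 100% = killing by high DMSO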); conditions: ICB984 medulloblastoma cells, drug combinations, stronger effect = higher value
[3] = LFS_MB_1R medulloblastoma cell growth inhibition, synergistic combos for chromothripsis tumors, cisplatin or BGB combos (AID 1671452); conditions: LFS_MB_1R medulloblastoma cells, stronger effect = higher value;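 further: cells exposed for 96 hours before readout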
[4] = HTB85 osteosarcoma cell growth inhibition, synergistic combos for chromothripsis tumors, BGB or cisplatin IC20 combos (AID 1671453); conditions: HTB85 osteosarcoma cells, drug combinations, stronger effect = higher value;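 further: cells exposed for 96 hours before readout; 0% = vehicle DMSO and 100% = high DMSO killing control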
[5] = CRL2098 osteosarcoma cell growth inhibition, synergistic combos for chromothripsis tumors, BGB or cisplatin IC20 combos (AID 1671454); conditions: CRL2098 osteosarcoma cells, drug combinations, stronger effect = higher value;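 further: cells exposed for 96 h before readout; 0% = vehicle DMSO and 100% = killing by high DMSO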
[6] = HD-MB03 medulloblastoma cell growth inhibition, synergistic combos for chromothripsis tumors, BGB or cisplatin IC20 combos (AID 1671455; in the data active means inhibition above about 83%;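 further: 0% = vehicle DMSO and 100% = high DMSO as cytotoxic control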); conditions: HD-MB03 medulloblastoma cells, stronger effect = higher value
[7] = UWB1.289 ovarian carcinoma cell growth inhibition, synergistic combos for chromothripsis tumors, BGB or cisplatin combos (AID 1671456); conditions: UWB1.289 ovarian carcinoma cells, stronger effect = higher value;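 further: cells exposed to compound for four days; 0% = vehicle DMSO and 100% = killing by high DMSO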
[8] = LFS_MB_2R medulloblastoma cell growth inhibition, synergistic combos for chromothripsis tumors, cisplatin combos (AID 1671457); conditions: LFS_MB_2R medulloblastoma cells, stronger effect = higher value;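 further: cells exposed to compound for four days before readout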
[9] = MDA-MB-436 breast carcinoma cell growth inhibition, synergistic combos for chromothripsis tumors, BGB or cisplatin combos (AID 1671458; call rule not given here;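 further: cells exposed for 96 hours; 0% = vehicle DMSO and 100% = killing by high DMSO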); conditions: MDA-MB-436 breast carcinoma growth inhibition, drug combinations, stronger effect = higher value
[10] = UWB1.289_BRCA1 ovarian cancer growth, cell-based, BGB or cisplatin combinations (AID 1671459); conditions: UWB1.289 BRCA1 ovarian carcinoma, drug combinations, stronger effect = higher value
[11] = human astrocyte viability loss, single and combined drugs, cytotoxicity control for chromothriptic childhood tumor combination screen, cell-based, BGB or cisplatin IC20 combos (AID 1671460); conditions: Human astrocytes, drug combinations, stronger effect = higher value;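 further: cells exposed to compounds for 96 hours before viability readout; 0% = vehicle and 100% = killing control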
[12] = growth inhibition of BT084 medulloblastoma cells, cell-based, ICGC_MB145, cisplatin and BGB IC40 combos (AID 1671461); conditions: drug combinations, stronger effect = higher value;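 further: cells exposed to drugs for 96 hours; 0% = vehicle DMSO and 100% = high DMSO full killing control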
[13] = growth inhibition of RCMB18 medulloblastoma cells, cell-based, cisplatin and BGB IC40 combos (AID 1671462); conditions: stronger effect = higher value;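 further: cells exposed to compound for four days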
[14] = growth inhibition of CRL1545 osteosarcoma cells, cell-based, cisplatin and BGB IC20 combos (AID 1671464); conditions: stronger effect = higher value;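 further: cells exposed to compound for 96 hours before readout; 0% = vehicle DMSO and 100% = high DMSO killing control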
[15] = measured here: with cisplatin IC20 combination, at 0.5 µM
[16] = measured here: combination with cisplatin, at 0.5 µM
[17] = measured here: combination with cisplatin, at 5 µM

Structure (SMILES): NC(=O)c1ccc(I)c([N+](=O)[O-])c1
- inhibition [1, 15]: 8.47% and -16.9%
- inhibition ([1]; single agent, at 5 µM): -4.01% and -42.6%
- inhibition ([2]; BGB IC20 combo, at 0.005 µM): 6.79% and -19.8%
- inhibition ([2]; BGB IC40 combo, at 0.005 µM): -8.71% and -63.3%
- inhibition ([2]; BGB IC40 combo, at 0.05 µM): 6.96% and -25.8%
- inhibition ([2]; at 0.5 µM): -18.4% (inactive) and -40.8% (inactive)
- inhibition ([2]; cisplatin combo, at 0.05 µM): 4.36% and -30.8%
- inhibition ([2]; cisplatin combo, at 0.5 µM): -11.9% and -53.2%
- inhibition ([2]; cisplatin combo, at 5 µM): -10.4% and -25.8%
- inhibition ([2]; measured here: 5 uM single agent, at 5 µM): -7.67% and -25%
- inhibition ([3]; at 0.5 µM): -3.89% (inactive) and -33.7% (inactive)
- inhibition ([3]; measured here: combination with BGB IC40, at 0.05 µM): -3.85% and -20%
- inhibition [3, 16]: -8.55% and -54.4%
- inhibition [3, 17]: 14.7% and -8.48%
- inhibition ([4]; at 0.5 µM): 9.09% (inactive) and -11.2% (inactive)
- inhibition ([4]; measured here: with BGB IC20, at 0.5 µM): 18.2% and -8.85%
- inhibition ([4]; measured here: with BGB IC20, at 5 µM): -13% and -0.795%
- inhibition ([4]; measured here: with cisplatin IC20, at 0.5 µM): -4.67% and -22.1%
- inhibition ([4]; measured here: with cisplatin IC20, at 5 µM): -22.8% and -21.8%
- inhibition ([4]; single agent, at 5 µM): -0.511% and -17.6%
- inhibition ([5]; at 0.5 µM): -9.77% (inactive) and -68.7% (inactive)
- inhibition ([5]; measured here: combination with BGB at IC20, at 0.5 µM): 4.55% and -23.6%
- inhibition ([5]; measured here: combination with cisplatin at IC20, at 0.5 µM): -0.612% and -98.1%
- inhibition ([6]; at 0.5 µM): 2.12% (inactive) and -9.81% (inactive)
- inhibition ([6]; measured here: combo with BGB at IC20, at 0.5 µM): 8.1% and -18.5%
- inhibition ([6]; measured here: combo with cisplatin at IC20, at 0.5 µM): 1.77% and -5.96%
- inhibition ([7]; at 0.5 µM): 4.39% (inactive) and -12.6% (inactive)
- inhibition ([7]; measured here: inhibition with BGB combination, at 0.05 µM): -4.87% and -28.1%
- inhibition ([7]; measured here: inhibition with cisplatin combination, at 0.05 µM): 4.41% and -26.6%
- inhibition ([8]; at 0.5 µM): -3.62% (inactive) and -27.7% (inactive)
- inhibition [8, 16]: 4.37% and -27.4%
- inhibition [8, 17]: -55.7% and -23.8%
- inhibition ([9]; at 0.5 µM): -14.6% (inactive) and -27.1% (inactive)
- inhibition ([9]; measured here: BGB combination, at 0.5 µM): -12.7% and -19.7%
- inhibition ([9]; measured here: BGB combination, at 5 µM): 6.5% and -14.3%
- inhibition ([9]; measured here: cisplatin combination, at 0.5 µM): -24.5% and -37.3%
- inhibition ([9]; measured here: cisplatin combination, at 5 µM): -16.7% and -24%
- inhibition ([10]; BGB combination, concentration series, at 5 µM): 8.62% and -14.6%
- inhibition ([10]; at 0.5 µM): 3.67% (inactive) and -21.5% (inactive)
- inhibition ([10]; cisplatin combination, concentration series, at 5 µM): 11.7% and -8.59%
- inhibition ([11]; at 0.5 µM): 13.4% (inactive) and -16.5% (inactive)
- inhibition ([11]; measured here: combo with BGB IC20, at 0.5 µM): 12.4% and -9.72%
- inhibition ([11]; measured here: combo with cisplatin IC20, at 0.5 µM): 18.2% and -4.93%
- inhibition ([12]; at 0.5 µM): -19.3% (inactive) and -16.2% (inactive)
- inhibition ([12]; cisplatin combination, at 0.5 µM): 8.84% and -1.53%
- inhibition ([12]; cisplatin combination, at 5 µM): 4.99% and 0.215%
- inhibition ([12]; measured here: BGB IC40 combination 0.05 uM, at 0.05 µM): 25.4% and -22.5%
- inhibition ([12]; single agent, at 5 µM): -9.27% and -35.4%
- inhibition ([13]; at 0.5 µM): 2.19% (inactive) and -9.96% (inactive)
- inhibition ([13]; cisplatin combo, at 5 µM): 15.5% and 33.9%
- inhibition ([13]; measured here: BGB IC40 combination, at 0.05 µM): -12.1% and -17.3%
- inhibition [13, 16]: 21.4% and 23.8%
- inhibition ([13]; single agent, at 5 µM): -9.55% and -39.2%
- inhibition ([14]; at 0.5 µM): 3.31% (inactive) and -13.9% (inactive)
- inhibition ([14]; measured here: with BGB IC20 combination, at 0.5 µM): -14.5% and -22.9%
- inhibition [14, 15]: 10.2% and -9.34%
- inhibition ([14]; single agent, at 0.05 µM): -40.1% and -19.9%
- inhibition ([14]; single agent, at 5 µM): -12.7% and -3.93%
